Reference: PubChem BioAssay
For part of these data: Potency and affinity values are given separately. The source made the active and inactive calls.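 How the source made its calls, unless noted: active means primary screen activator hit with a dose response curve and TRPC4 channel activation at any tested dose; inactive means no activation, no dose response, or not a primary hit.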

Columns and labels:
[1] = system: TRPC4 beta (transient receptor potential cation channel C4), mouse; experiment: activators of mouse TRPC4 channel, confirmation, cell-based, Fluo4 calcium, HEK293 TRPC4beta/mu-opioid, duplicates, 10 µM (AID 2426;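 active means fluorescence ratio normalized to control raised more than 50% in primary screen plus both repeat runs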); conditions: Fluo4 calcium fluorescence, at 10 µM; active compounds read high
[2] = system: transient receptor potential cation channel C4 beta (TRPC4), mouse; experiment: activators of mouse TRPC4 channel, confirmation, cell-based, second round, Fluo4, HEK293 TRPC4beta/mu-opioid, 1 µM (AID 2461;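 active means primary screen active and over 50% activation in each of two duplicate runs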); conditions: Fluo4 calcium fluorescence, at 1 µM; active compounds read high
[3] = system: TRPC4 (transient receptor potential cation channel C4 beta), mouse; experiment: positive allosteric modulators of mouse TRPC4, confirmation, cell-based, second round, Fluo-4, HEK293 TRPC4beta/mu-opioid, 1 µM (AID 2554;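 active means primary screen hit whose fluorescence ratio, in both repeats, exceeds the weak agonist control mean by 3 SD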); conditions: DAMGO EC20, Fluo-4 calcium flux, at 1 µM; active compounds read high
[4] = system: TRPC4 beta (transient receptor potential cation channel C4), mouse; experiment: positive allosteric modulators of mouse TRPC4, confirmation, cell-based, Fluo-4, HEK293 TRPC4beta/mu-opioid (AID 2555;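 active means primary screen hit whose calcium fluorescence ratio, in both repeats, exceeds the weak agonist control mean by 3 SD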); conditions: DAMGO EC20, Fluo-4 calcium flux, at 10 µM; active compounds read high
[5] = molecular target: Short transient receptor potential channel 4 (Mus musculus) (UniProt Q9QUQ5); experiment: inhibitors of mouse TRPC4 channel, confirmation, cell-based, Fluo4, HEK293 TRPC4beta/mu-opioid (AID 2636;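 active means calcium signal cut by more than 3 SD below the full-agonist control yet still positive, in both repeats and the earlier primary screen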); conditions: DAMGO, Fluo4 calcium flux, at 10 µM; active compounds read high
[6] = molecular target: Short transient receptor potential channel 4 (Mus musculus) (UniProt Q9QUQ5); experiment: inhibitors of mouse TRPC4 channel, confirmation, cell-based, second round, Fluo4, HEK293 TRPC4beta/mu-opioid, 1 µM (AID 2637;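 active means calcium signal ratio cut to more than 3 SD under the fully stimulated control mean yet still positive, in both repeats and the primary screen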); conditions: Fluo4 calcium flux, DAMGO, at 1 µM; active compounds read high
[7] = molecular target: Short transient receptor potential channel 4 (Mus musculus) (UniProt Q9QUQ5); experiment: mouse TRPC4 channel activators, dose response, cell-based, HEK293 TRPC4/mu-opioid, Fluo-4 calcium (AID 434937)
[8] = molecular target: Short transient receptor potential channel 4 (Mus musculus) (UniProt Q9QUQ5); experiment: TRPC4 positive allosteric modulators, dose response, cell-based, HEK293 TRPC4/mu-opioid, Fluo-4 calcium, EC20 DAMGO (AID 434941;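 active means earlier screen potentiator hit that boosts the TRPC4 ion channel at some dose, with a dose response; inactive means no potentiation, no dose response, or not a prior hit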;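 further: calcium entry triggered by an EC20 dose of DAMGO at the co-expressed mu-opioid receptor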)
[9] = molecular target: Short transient receptor potential channel 4 (Mus musculus) (UniProt Q9QUQ5); experiment: mouse TRPC4 channel inhibitors, dose response, cell-based, HEK293 TRPC4/mu-opioid, Fluo-4 calcium (AID 434942;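 active means primary screen inhibitor hit that blocks the TRPC4 channel at some tested dose, yielding a dose curve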)
[10] = molecular target: Short transient receptor potential channel 6 (Mus musculus) (UniProt Q61143); experiment: inhibition of mouse TRPC6 channel, confirmation, selectivity assay for TRPC4 inhibitor project, cell-based, HEK293, membrane potential dye, duplicate (AID 434948;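 active means active in primary screen and both duplicates, each dropping signal beyond three positive-control SD with fluorescence still positive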); conditions: HEK293 TRPC6, membrane potential dye fluorescence, at 10 µM, stimulated with maximal-effect acetylcholine; active compounds read high
[11] = molecular target: Short transient receptor potential channel 6 (Mus musculus) (UniProt Q61143); experiment: activation of mouse TRPC6 channel, confirmation, selectivity assay for TRPC4 activator project, cell-based, HEK293, membrane potential dye, duplicate (AID 434950;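 active means membrane potential signal rise above negative control mean plus 3 SD in both duplicates, also active in the earlier TRPC4 screen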); conditions: HEK293 TRPC6, membrane potential fluorescence, at 10 µM; active compounds read high
[12] = molecular target: Short transient receptor potential channel 6 (Mus musculus) (UniProt Q61143); experiment: TRPC6 potentiation by TRPC4 potentiator hits, confirmation, selectivity assay for TRPC4 potentiator project, HEK293 cells, membrane potential dye, duplicate (AID 434952;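 active means compound raising the membrane signal above positive-control mean plus 3 SD in both repeats, and a primary screen hit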); conditions: HEK293 TRPC6, membrane potential dye fluorescence, at 10 µM, maximal acetylcholine added after compound; active compounds read high
[13] = molecular target: Short transient receptor potential channel 4 (Mus musculus) (UniProt Q9QUQ5); experiment: calcium flux activators in TRPC4/5HT1a cells, counter-screen for TRPC4 activator project, cell-based, second counter screen, HEK293 TRPC4/5HT1a, Fluo-4 (AID 434977;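 active means calcium signal rise above buffer-control mean plus 5 SD in both duplicates, and also a hit in the primary screen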); conditions: Fluo-4 calcium flux, at 10 µM; active compounds read high
[14] = calcium flux inhibitors in TRPC4/5HT1a cells, confirmation, counter-screen for TRPC4 inhibitor project, cell-based, second counter screen, HEK293 TRPC4/5HT1a, Fluo-4 (AID 434978;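 active means primary screen active whose calcium signal fell more than 3 SD beyond the full-serotonin control mean in both duplicate plates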;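 on outcome: serotonin given first at submaximal then at maximal dose after compound preincubation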); conditions: Fluo-4 calcium flux, at 10 µM, serotonin added to trigger calcium flux; active compounds read high
[15] = system: TRPC4 (mouse), co-expressed with 5HT1a in HEK293; experiment: calcium flux potentiators in TRPC4/5HT1a cells, confirmation, counter-screen for TRPC4 potentiator project, cell-based, second counter screen, HEK293 TRPC4/5HT1a, Fluo-4 (AID 434979;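 active means signal rise over 3 SD above mean of control wells given weak agonist, in both repeats and first screen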); conditions: Fluo-4 calcium flux, at 10 µM, serotonin added at its EC20 dose; active compounds read high
[16] = calcium flux activation in mu-opioid HEK293 cells, confirmation, counter-screen for TRPC4 activator project, cell-based, HEK293 mu-opioid receptor line (AID 449723;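 active means hit in primary screen, with calcium signal over 5 SD above buffer well mean in both duplicates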;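 further: counter screen cells carry the mu-opioid receptor alone and lack TRPC4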); conditions: Fluo-4 calcium fluorescence, at 10 µM; active compounds read high
[17] = calcium flux enhancement in mu-opioid HEK293 cells, confirmation, counter-screen for TRPC4 allosteric potentiator project, cell-based, HEK293 mu-opioid receptor line (AID 449724;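 active means calcium signal rise more than 3 SD above the low-dose agonist control mean, in both duplicate plates and the primary screen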); conditions: Fluo-4 calcium flux, at 10 µM, compound added before EC20 DAMGO stimulus; active compounds read high

Chain of Short transient receptor potential channel 4 (Mus musculus) (Q9QUQ5 whole entry, looked up): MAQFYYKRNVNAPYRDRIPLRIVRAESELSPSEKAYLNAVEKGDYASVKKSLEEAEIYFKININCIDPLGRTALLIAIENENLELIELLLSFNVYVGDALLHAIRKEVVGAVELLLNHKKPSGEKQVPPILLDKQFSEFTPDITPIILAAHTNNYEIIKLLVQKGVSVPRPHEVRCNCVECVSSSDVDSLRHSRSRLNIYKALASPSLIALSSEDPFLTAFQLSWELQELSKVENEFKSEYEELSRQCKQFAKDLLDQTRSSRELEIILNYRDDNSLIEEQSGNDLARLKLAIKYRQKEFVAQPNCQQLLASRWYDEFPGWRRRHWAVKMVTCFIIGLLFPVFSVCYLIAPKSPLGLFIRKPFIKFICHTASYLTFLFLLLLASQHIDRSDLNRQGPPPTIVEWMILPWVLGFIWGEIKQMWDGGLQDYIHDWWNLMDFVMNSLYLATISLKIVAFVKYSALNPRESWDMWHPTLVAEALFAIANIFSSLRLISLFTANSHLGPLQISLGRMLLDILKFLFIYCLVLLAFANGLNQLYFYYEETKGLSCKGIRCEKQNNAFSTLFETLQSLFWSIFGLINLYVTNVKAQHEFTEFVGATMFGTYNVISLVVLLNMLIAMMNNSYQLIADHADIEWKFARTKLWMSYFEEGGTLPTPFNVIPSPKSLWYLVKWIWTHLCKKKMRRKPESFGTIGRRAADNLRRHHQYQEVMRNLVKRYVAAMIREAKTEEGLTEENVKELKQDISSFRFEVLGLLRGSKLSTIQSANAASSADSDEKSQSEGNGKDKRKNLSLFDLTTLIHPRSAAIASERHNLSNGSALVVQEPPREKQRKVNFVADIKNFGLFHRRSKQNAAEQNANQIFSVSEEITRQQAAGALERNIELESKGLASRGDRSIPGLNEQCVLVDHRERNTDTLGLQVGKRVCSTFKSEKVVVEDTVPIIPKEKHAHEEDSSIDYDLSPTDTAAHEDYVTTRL
Chain of Short transient receptor potential channel 6 (Mus musculus) (Q61143 whole entry, looked up): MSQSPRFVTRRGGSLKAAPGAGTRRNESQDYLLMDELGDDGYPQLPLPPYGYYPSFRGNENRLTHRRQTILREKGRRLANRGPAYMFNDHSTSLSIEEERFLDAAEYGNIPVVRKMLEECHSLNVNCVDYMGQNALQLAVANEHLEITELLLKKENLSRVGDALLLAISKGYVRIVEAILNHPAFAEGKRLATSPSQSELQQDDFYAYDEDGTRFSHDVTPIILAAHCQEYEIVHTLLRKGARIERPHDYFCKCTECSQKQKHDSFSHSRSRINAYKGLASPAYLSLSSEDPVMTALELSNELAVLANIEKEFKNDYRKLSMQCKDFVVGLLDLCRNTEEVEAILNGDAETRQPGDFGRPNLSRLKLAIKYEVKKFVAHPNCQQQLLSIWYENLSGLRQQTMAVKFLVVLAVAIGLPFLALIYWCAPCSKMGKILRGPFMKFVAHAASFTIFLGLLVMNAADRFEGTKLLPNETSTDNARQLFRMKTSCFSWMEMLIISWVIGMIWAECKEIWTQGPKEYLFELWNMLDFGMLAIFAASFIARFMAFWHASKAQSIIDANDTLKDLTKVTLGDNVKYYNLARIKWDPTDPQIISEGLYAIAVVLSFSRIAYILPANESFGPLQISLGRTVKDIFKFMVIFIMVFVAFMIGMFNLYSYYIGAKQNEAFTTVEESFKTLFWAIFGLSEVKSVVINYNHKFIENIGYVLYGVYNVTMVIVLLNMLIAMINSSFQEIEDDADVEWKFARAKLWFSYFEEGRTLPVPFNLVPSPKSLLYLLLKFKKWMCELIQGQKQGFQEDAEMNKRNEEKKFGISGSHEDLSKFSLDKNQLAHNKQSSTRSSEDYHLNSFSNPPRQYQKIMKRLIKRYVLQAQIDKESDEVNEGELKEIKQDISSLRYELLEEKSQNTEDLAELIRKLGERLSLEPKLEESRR

c1cnc(N2CCN(c3cnccn3)CC2)nc1
inactive: outcome [1] | outcome [2] | outcome [3] | outcome [4] | outcome [5] | outcome [6] | outcome [7] | outcome [8] | outcome [9] | outcome [10] | outcome [11] | outcome [12] | outcome [13] | outcome [14] | outcome [15] | outcome [16] | outcome [17]

O=C(NCc1cccs1)C12CC3CC(CC(C3)C1)C2
inactive: outcome [1] | outcome [2] | outcome [3] | outcome [4] | outcome [5] | outcome [6] | outcome [7] | outcome [8] | outcome [9] | outcome [10] | outcome [11] | outcome [12] | outcome [13] | outcome [14] | outcome [15] | outcome [16] | outcome [17]

O=C(/C=C/c1ccccc1Cl)N(c1ccccn1)C1CCCCC1
inactive: outcome [1] | outcome [2] | outcome [3] | outcome [4] | outcome [5] | outcome [6] | outcome [7] | outcome [8] | outcome [9] | outcome [10] | outcome [11] | outcome [12] | outcome [13] | outcome [14] | outcome [15] | outcome [16] | outcome [17]

CCN1C(=O)/C(=C/C=C2\N(CC)c3cc(S(=O)(=O)N(C)C)ccc3N2c2ccccc2)SC1=S
active: potentiation [4] 13% | potentiation [15] 24.9% | activation [17] 996%
inactive: outcome [1] | outcome [2] | outcome [3] | outcome [5] | outcome [6] | outcome [7] | outcome [8] | outcome [9] | outcome [10] | outcome [11] | outcome [12] | outcome [13] | outcome [14] | outcome [16]

Cc1ccc(C(=O)NNC(=O)C2CSC3(C)CCC(=O)N23)cc1 (stereo not given)
inactive: outcome [1] | outcome [2] | outcome [3] | outcome [4] | outcome [5] | outcome [6] | outcome [7] | outcome [8] | outcome [9] | outcome [10] | outcome [11] | outcome [12] | outcome [13] | outcome [14] | outcome [16] | outcome [17]
active: potentiation [15] 7.03%

N=c1oc2ccc(Cl)cc2cc1C(=O)NC1CCCCCC1
inactive: outcome [1] | outcome [2] | outcome [3] | outcome [4] | outcome [5] | outcome [6] | outcome [7] | outcome [8] | outcome [9] | outcome [10] | outcome [11] | outcome [12] | outcome [13] | outcome [14] | outcome [15] | outcome [16] | outcome [17]

Oc1ccccc1-c1cc(-c2ccco2)[nH]n1
inactive: outcome [1] | outcome [2] | outcome [3] | outcome [4] | outcome [5] | outcome [6] | outcome [7] | outcome [8] | outcome [9] | outcome [10] | outcome [11] | outcome [12] | outcome [13] | outcome [14] | outcome [15] | outcome [16] | outcome [17]

CN(CC(=O)Nc1ccc(F)cc1)C(=O)COC(=O)C1CCN(c2ccc(C(F)(F)F)cn2)CC1
inactive: outcome [1] | outcome [2] | outcome [3] | outcome [4] | outcome [6] | outcome [7] | outcome [8] | outcome [9] | outcome [10] | outcome [11] | outcome [12] | outcome [13] | outcome [15] | outcome [16] | outcome [17]
active: inhibition [5] 70% | inhibition [14] 36.3%

CC(C)OC(=O)C1CC=CCC1C(=O)Nc1ccc(Cl)cc1 (stereo not given)
inactive: outcome [1] | outcome [2] | outcome [3] | outcome [4] | outcome [5] | outcome [6] | outcome [7] | outcome [8] | outcome [9] | outcome [10] | outcome [11] | outcome [12] | outcome [13] | outcome [14] | outcome [15] | outcome [16] | outcome [17]

CCN1CCN(c2ccc(NC(=O)CCc3c(C)nc4c(-c5ccc(F)cc5)c(C)nn4c3C)cc2)CC1
inactive: outcome [1] | outcome [2] | outcome [3] | outcome [4] | outcome [5] | outcome [6] | outcome [7] | outcome [8] | outcome [9] | outcome [10] | outcome [11] | outcome [12] | outcome [13] | outcome [14] | outcome [15] | outcome [16] | outcome [17]

CN(C)CCCNc1nc(N)c([N+](=O)[O-])c(NCc2ccccc2)n1
inactive: outcome [1] | outcome [2] | outcome [3] | outcome [4] | outcome [5] | outcome [6] | outcome [7] | outcome [8] | outcome [9] | outcome [10] | outcome [11] | outcome [12] | outcome [13] | outcome [14] | outcome [15] | outcome [16] | outcome [17]

Cc1ccc2nc(C(=O)N3CCc4c([nH]c5ccccc45)C3c3ccccn3)cn2c1 (stereo not given)
inactive: outcome [1] | outcome [2] | outcome [3] | outcome [4] | outcome [5] | outcome [6] | outcome [7] | outcome [8] | outcome [9] | outcome [10] | outcome [11] | outcome [12] | outcome [13] | outcome [14] | outcome [15] | outcome [16] | outcome [17]

NN=C1c2cc([N+](=O)[O-])ccc2-c2ccc([N+](=O)[O-])cc21
inactive: outcome [1] | outcome [2] | outcome [3] | outcome [4] | outcome [5] | outcome [6] | outcome [7] | outcome [8] | outcome [9] | outcome [10] | outcome [11] | outcome [12] | outcome [13] | outcome [14] | outcome [15] | outcome [16] | outcome [17]

O=C(c1coc2ccc(O)c(CN3CCOCC3)c12)C1CC1
inactive: outcome [1] | outcome [2] | outcome [3] | outcome [4] | outcome [5] | outcome [6] | outcome [7] | outcome [8] | outcome [9] | outcome [10] | outcome [11] | outcome [12] | outcome [13] | outcome [14] | outcome [15] | outcome [16] | outcome [17]

Cc1ccc(Cn2c(=N)c(C(=O)NC3CCCCC3)cc3c(=O)n4ccccc4nc32)cc1
active: potentiation [4] 26%
inactive: outcome [1] | outcome [2] | outcome [3] | outcome [5] | outcome [6] | outcome [7] | outcome [8] | outcome [9] | outcome [10] | outcome [11] | outcome [12] | outcome [13] | outcome [14] | outcome [15] | outcome [16] | outcome [17]
